Values joined by “and” are separate entries in the source; they are usually repeats but may differ in a detail not shown here. Identical values can stand only once. Compounds without any hit were thinned out: in the full panel of roughly 79,000, 15% have a hit. Active and inactive are the calls of the source. Cut-off read from the data, not from the text of the source: active = growth inhibition above about 70%; inactive = the rest.
How the values were obtained:
[1] = NCI Yeast Anticancer Drug Screen. Data for the rad50 strain (AID 155);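 note: 0% = growth of vehicle-only cultures of the same strain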; conditions: S. cerevisiae rad50 strain growth inhibition, active compounds read high; at 50.0 µM unless noted
Procedure, shortened: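 Genetically altered yeast (DNA repair pathway); compound treatment; growth inhibition vs vehicle ctrl.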

[2] = NCI Yeast Anticancer Drug Screen. Data for the mec2-1 strain (AID 157); conditions: S. cerevisiae mec2-1 strain, active compounds read high; at 50.0 µM unless noted
Procedure, shortened: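 Using mec2-1 yeast: add compound, measure growth, express inhibition versus vehicle-treated cultures.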

[3] = NCI Yeast Anticancer Drug Screen. Data for the sgs1 mgt1 strain (AID 161);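 note: 0% = growth of cultures given vehicle only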; conditions: S. cerevisiae sgs1 mgt1 strain, active compounds read high; at 50.0 µM unless noted
Procedure, shortened: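 Growth of a repair-deficient yeast mutant was monitored after compound treatment and expressed as inhibition relative to vehicle-treated cultures.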

[4] = NCI Yeast Anticancer Drug Screen. Data for the cln2 rad14 strain (AID 165);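 note: 0% = growth equal to vehicle treated cultures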; conditions: S. cerevisiae cln2 rad14 strain, active compounds read high; at 50.0 µM unless noted
Procedure, shortened: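 Yeast strain cln2 rad14, bearing defects in cell cycle control and DNA repair, serves as the test system; values reflect growth inhibition compared with vehicle.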

[5] = NCI Yeast Anticancer Drug Screen. Data for the bub3 strain (AID 167); conditions: S. cerevisiae bub3 mutant strain, active compounds read high; at 50.0 µM unless noted
Procedure, shortened: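 Yeast carrying a defined mutation is treated with each compound, and growth is compared with that of vehicle-exposed cells to give inhibition.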

[6] = NCI Yeast Anticancer Drug Screen. Data for the mlh1 rad18 strain (AID 175); conditions: S. cerevisiae mlh1 rad18 strain growth inhibition, active compounds read high; at 50.0 µM unless noted
Procedure, shortened: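 Steps: expose repair-defective yeast to compound; measure growth; express inhibition against vehicle-treated controls.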

Measured: growth inhibition

CN1C=C(C(N)=O)Cc2ccsc21
inactive: [1] 10.7% | [2] -10.8% | [3] -15.8% | [4] -8.95% | [5] -17.1% | [6] -18.5%

COc1ccc(C)cc1NC(=O)OCCCl
inactive: [1] 3.1% | [2] 2.35% | [3] 2.65% | [4] 5.95% | [5] 11.1% | [6] -5.3%

CCOC(=O)c1c(C)[nH]c(C(=O)CCN(C)C)c1C
inactive: [1] 7.35% | [2] 0.2% | [3] 17.4% | [4] -33.9% | [5] 2.1% | [6] 0.65%

CC(=O)Oc1ccc(Cc2ccccc2)cc1
inactive: [1] 47% | [2] 33.5% | [3] 48.2% | [4] -49.2% | [5] 32.9% | [6] 49.1%

CCCCCCCCCCCCCCCCCC(=O)N/N=C\c1c(O)ccc2ccccc12
inactive: [1] 21.4% | [2] 11.7% | [3] 4.85% | [4] 2.15% | [5] -10.1% | [6] 20.2%

O=C(CCC1OCCO1)Nc1cc([N+](=O)[O-])ccc1OCc1ccccc1
inactive: [1] -1.9% | [2] 4.5% | [3] 6.25% | [4] -8.2% | [5] -1.35% | [6] 7.6%

COc1cc(OC)c(/C=N/N=C(\N)NO)c(OC)c1
inactive: [1] -8.95% | [2] 12.2% | [3] -0.7% | [4] 9.65% | [5] -1.15% | [6] -9.75%

CCCCCN1C(=O)c2ccccc2C1=O
inactive: [1] 23.1% | [2] 10.5% | [3] 6.4% | [4] 5.15% | [5] 6.3% | [6] -0.55%

N#CCSc1ncnc2nc[nH]c12
inactive: [1] 4.25% | [2] 1.65% | [3] -5.95% | [4] 5.6% | [5] 4.8% | [6] 0.15%

CC(=O)OCc1c(COC(C)=O)c(-c2ccc(Cl)cc2)n2c1CCC2
inactive: [1] 34% | [2] 16.6% | [3] 19.3% | [4] -18.1% | [5] 9.6% | [6] 23.9%

CCOc1ccccc1/C=C1\N=C(c2ccc([N+](=O)[O-])cc2)OC1=O
inactive: [1] 22.5% | [2] 21.2% | [3] 38.7% | [4] 25.5% | [5] 30.1% | [6] 31%

Cc1cc2ccccc2c[n+]1CC(O)C[n+]1cc2ccccc2cc1C
inactive: [1] -18.9% | [2] -31.1% | [3] -36.4% | [4] -27.7% | [5] -45% | [6] -0.8%

Fc1cccc(C(Nc2nncs2)Nc2nncs2)c1F
inactive: [1] 5.5% | [2] 8.95% | [3] 29.8% | [4] -1.2% | [5] 5.15% | [6] 28.2%

Nc1cc([N+](=O)[O-])ccc1C(=O)O
inactive: [1] 15.2% | [2] 0.05% | [3] -11.4% | [4] -3.1% | [5] 2.65% | [6] -14.3%

Cc1nc2c(cnn2C)c(=O)n1C(C)C
inactive: [1] 3.3% | [2] -0.3% | [3] 3.8% | [4] -6.5% | [5] -11.3% | [6] 3.4%

N#CCC(=O)OCCCc1ccccc1
inactive: [1] 15.8% | [2] 9.2% | [3] -1.5% | [4] -32.5% | [5] 2.65% | [6] 0.45%

N#C/C=C\c1ccc(-c2cc(C(F)(F)F)cc(C(F)(F)F)c2)o1
inactive: [1] -49% | [2] -22.6% | [3] -42.5% | [4] 3.65% | [5] 10.8% | [6] -57.5%

O=c1[nH]c(/C=C/c2ccccc2)c([N+](=O)[O-])c(=O)[nH]1
inactive: [1] -7% | [2] 2.9% | [3] -12.7% | [4] -19.6% | [5] 26.6% | [6] 16.8%

CC(C)(C)OC(=O)NCC(=O)NC1C/C(=N\O)c2sccc21 (stereo unspecified)
inactive: [1] 17.4% | [2] 5.8% | [3] 11.3% | [4] 15.6% | [5] -5.35% | [6] 39.5%

CCOC(=O)C(CC(C)C)NC(=O)c1c2nc3c(C(=O)NC(CC(C)C)C(=O)OCC)cc(NC(C)=O)c(C)c3oc-2c(C)c(=O)c1N (stereo unspecified)
inactive: [1] 8.4% | [2] 34.5% | [3] 34.6% | [4] -4.95% | [5] -6.5% | [6] 48.8%

CCc1cccc(CC)c1N1C(=O)CC(Sc2ccccc2N)C1=O (stereo unspecified)
inactive: [1] -18.1% | [2] -16.3% | [3] -14.8% | [4] -0.85% | [5] -9.5% | [6] -25.8%

CCOC(=O)NC(=O)c1cn(CCCCCCCCCCC(=O)N2CCN(CCn3cc(C(=O)NC(=O)OCC)c(=O)[nH]c3=O)CC2)c(=O)[nH]c1=O
inactive: [1] 27.2% | [2] 18.4% | [3] 17.9% | [4] 5.8% | [5] -6.2% | [6] 6.45%

O=c1cc2ccccc2nn1-c1ccccc1Cl
inactive: [1] 26.1% | [2] 6.4% | [3] 37.6% | [4] 36.5% | [5] 25.3% | [6] 34.5%

C/C=C1\CC2C=CC1C2 (stereo unspecified) (tested in a mixture with another compound)
inactive: [1] 5.35% | [2] -15.4% | [3] 3.25% | [4] 0.5% | [5] 11.6% | [6] 8.15%

Cc1ccc(-c2c(C#N)c(O)n(NS(=O)(=O)c3ccccc3)c(=O)c2C#N)cc1
inactive: [1] 4.45% | [2] 6.4% | [3] -30.4% | [4] 0.8% | [5] -14.3% | [6] -11.7%

O=[N+]([O-])c1ccc(/C(=C\c2ccc(-c3ccccc3)o2)S(=O)(=O)c2ccccc2)o1
inactive: [1] 26.2% | [2] -17.5% | [3] -5.1% | [4] 23.6% | [5] -1.2% | [6] 2.25%

CC1=Nc2cc(Cl)c(Cl)cc2N(C)/C1=C/C1=C(Cl)C(=O)c2cc3c(Cl)ccc(Cl)c3cc2C1=O
inactive: [1] -0.05% | [2] 8.75% | [3] 13.1% | [4] 25.1% | [5] -1.4% | [6] 20.8%

O=C(Nc1ccc2ccccc2c1)c1ccccc1Cl
inactive: [1] 1.65% | [2] -4.4% | [3] 21.9% | [4] -7.15% | [5] 17.1% | [6] 32.3%

CCOc1ccccc1NC(=O)C(=O)C(C(=O)c1ccc2ccccc2c1)C1OC(=O)c2ccccc21 (stereo unspecified)
inactive: [1] -4% | [2] 4.35% | [3] 13.6% | [4] -50% | [5] 12.5% | [6] 0.45%

COc1ccc(Cl)c2c(=O)c3ccccc3[nH]c12
inactive: [1] -3.45% | [2] 7.65% | [3] 2.5% | [4] -35.1% | [5] -12.3% | [6] 12.8%

CN=c1ss/c(=N\C(=S)N(C)C)n1C1CCCCC1
inactive: [1] -9.6% | [2] -0.55% | [3] 14% | [4] 13.1% | [5] 0% | [6] 21.2%

O=C(CC1CCCCC1)OCCOCCO
inactive: [1] -7.9% | [2] -5.7% | [3] -27.6% | [4] 3.35% | [5] -2.85% | [6] -3.5%

C[Si](C)(C)Cn1cccc1
inactive: [1] -7.5% | [2] 8.9% | [3] 5% | [4] -37.6% | [5] -1.15% | [6] -8.85%

Cn1ncc2c(NC(C)(C)CC(C)(C)C)ncnc21
inactive: [1] 21.1% | [2] 7.95% | [3] 1.05% | [4] 1.55% | [5] 45.4% | [6] 16.8%

CCOC(=O)CSCC(=O)OCC
inactive: [1] 3.6% | [2] -9% | [3] -17.2% | [4] 8.45% | [5] -9.4% | [6] -4.65%

CN(C)c1ccc(-c2c3ccccc3nc3ccccc23)cc1
inactive: [1] -19.4% and -12.1% | [2] 9.35% and -6.05% | [3] 14.2% and -14.2% | [4] 0.05% and -26.1% | [5] 9.95% and -16.1% | [6] -4.7% and 5.8%
